Screen size: about 39,000 compounds; about 3,300 (8.5%) were called active. Only a selection was taken, and actives are over-represented in it overall.
These molecules were tested on HepG2 (assay: cytotoxicity call (relative viability < 0.9)). Details: 10 µM.

Row | Compound | cytotoxicity call
1 | Cc1cccc(S(=O)(=O)N2C[C@H](O)COC[C@@H]3O[C@H](CC(=O)NCCCN4CCOCC4)CC[C@H]32)c1 | inactive
2 | Cc1noc(C)c1S(=O)(=O)Nc1cccc2c1O[C@H](CN(C)S(=O)(=O)c1ccc(F)cc1)[C@@H](C)CN([C@H](C)CO)C2=O | inactive
3 | C[C@H]1CN([C@@H](C)CO)C(=O)c2cc(NC(=O)Nc3cccc4ccccc34)ccc2O[C@H]1CN(C)S(=O)(=O)c1cccs1 | inactive
4 | COc1ccc(S(=O)(=O)N2C[C@@H](O)COC[C@H]3O[C@H](CC(=O)NCCN4CCCCC4)CC[C@@H]32)cc1 | inactive
5 | CCC1OC(=O)C(C)C(OC2CC(C)(OC)C(O)C(C)O2)C(C)C(OC2OC(C)CC(N(C)C)C2O)C(C)(O)CC(C)C(=O)C(C)C(O)C1(C)O (stereo not drawn) | inactive
6 | COc1ccc(CN(C)C[C@@H]2OCCCC[C@@H](C)Oc3ccc(NC(=O)Nc4ccc5c(c4)OCO5)cc3C(=O)N([C@H](C)CO)C[C@@H]2C)cc1 | inactive
7 | O=C(NCC(F)(F)F)[C@@H]1c2ccccc2C(=O)N(Cc2cc(C(F)(F)F)cc(C(F)(F)F)c2)[C@H]1c1ccc(CO)cc1 | inactive
8 | CC(C)(C)C1CCC(OC[C@@H](O)CN2CCC(CN3C(=O)c4cccc5cccc(c45)C3=O)CC2)CC1 (stereo partly drawn) | active
9 | O=c1ccc2c[nH][nH]c-2c1 | inactive
10 | COc1ccc(S(=O)(=O)N(C)C[C@@H]2Oc3ccc(NS(C)(=O)=O)cc3CC(=O)N([C@H](C)CO)C[C@@H]2C)cc1 | inactive
11 | C[C@@H]1CN([C@H](C)CO)C(=O)Cc2cc(NC(=O)Nc3ccc(C(F)(F)F)cc3)ccc2O[C@@H]1CN(C)C(=O)Nc1ccc(F)cc1 | active
12 | CN1CCN(C(=O)C[C@H]2CC[C@H]3[C@@H](COC[C@@H](O)CN3C(=O)C3CCCC3)O2)CC1 | inactive
13 | Cc1noc(C)c1S(=O)(=O)Nc1ccc2c(c1)C(=O)N([C@H](C)CO)C[C@H](C)[C@@H](CN(C)Cc1ccc(C(=O)O)cc1)O2 | inactive
14 | C[C@@H]1CN([C@H](C)CO)C(=O)Cc2cc(NC(=O)Nc3cccc4ccccc34)ccc2O[C@H]1CN(C)Cc1ccc(-c2ccccc2)cc1 | inactive
15 | C[C@@H]1CCCCO[C@H](CN(C)C(=O)NC2CCCCC2)[C@H](C)CN([C@@H](C)CO)C(=O)c2cc(NC(=O)c3ccccc3)ccc2O1 | inactive
16 | C[C@H]1CN([C@@H](C)CO)C(=O)c2cc(C#Cc3ccccc3)cnc2O[C@H]1CN(C)S(=O)(=O)c1ccccc1F | inactive
17 | CCn1c(=S)ccc2ccccc21 | inactive
18 | COc1ccc(S(=O)(=O)N2C[C@@H](O)COC[C@H]3O[C@@H](CC(=O)NCCCN4CCOCC4)CC[C@@H]32)cc1 | inactive
19 | C[C@@H]1CN([C@H](C)CO)C(=O)c2cccc(NS(=O)(=O)c3ccc(F)cc3)c2O[C@@H]1CN(C)S(C)(=O)=O | inactive
20 | CC(C)NC(=O)Nc1ccc2c(c1)C(=O)N([C@H](C)CO)C[C@@H](C)[C@H](CN(C)C(=O)Nc1ccc(C(F)(F)F)cc1)OCCCC[C@@H](C)O2 | inactive
21 | CCC(CO)NCCNC(CC)CO.Cl.Cl (stereo not drawn) | inactive
22 | O=C(CCCN1CC=C(n2c(=O)[nH]c3ccccc32)CC1)c1ccc(F)cc1 | inactive
23 | Cc1ccc(S(=O)(=O)N(C)C[C@H]2Oc3ccc(NS(C)(=O)=O)cc3C(=O)N([C@@H](C)CO)C[C@H]2C)cc1 | inactive
24 | C[C@H](CO)N1C[C@H](C)[C@@H](CN(C)S(=O)(=O)c2ccccc2)Oc2cc(C#Cc3ccncc3)ccc2S1(=O)=O | active
25 | Cc1cc(=O)n(CNC(=O)c2ccco2)cn1 | inactive
26 | COc1cccc2c1C(=O)c1c(O)c3c(c(O)c1C2=O)C[C@@](O)(C(C)=O)C[C@@H]3O[C@H]1C[C@H](N)[C@H](O)[C@H](C)O1 | active

Row | Compound | cytotoxicity call
27 | NC(Cc1cc(I)c(Oc2cc(I)c(O)c(I)c2)c(I)c1)C(=O)[O-].[Na+] (stereo not drawn) | inactive
28 | NNC(=O)CCCCC(=O)NO | active
29 | CCOC(=O)[C@H](Cc1c[nH]c2ccccc12)NC(=O)Cn1cc(CN2C(=O)COC[C@H]2c2ccccc2)nn1 | active
30 | COc1ccc(NC(=O)N(C)C[C@H]2OCCCC[C@H](C)Oc3ccc(NC(=O)Nc4cccc5ccccc45)cc3C(=O)N([C@@H](C)CO)C[C@H]2C)cc1 | inactive
31 | Cc1noc(C)c1S(=O)(=O)Nc1ccc2c(c1)CC(=O)N([C@H](C)CO)C[C@H](C)[C@@H](CN(C)Cc1ccc(Oc3ccccc3)cc1)O2 | active
32 | COc1ccc(S(=O)(=O)Nc2ccc3c(c2)C(=O)N([C@H](C)CO)C[C@@H](C)[C@@H](CN(C)CC2CC2)O3)cc1 | inactive
33 | C[C@@H]1CCCCO[C@H](CN(C)S(C)(=O)=O)[C@@H](C)CN([C@H](C)CO)C(=O)c2cc(NC(=O)Nc3ccc(C(F)(F)F)cc3)ccc2O1 | inactive
34 | Cc1ccc(S(=O)(=O)Nc2ccc3c(c2)C(=O)N([C@H](C)CO)C[C@@H](C)[C@H](CN(C)C(=O)NC2CCCCC2)OCCCC[C@H](C)O3)cc1 | inactive
35 | COc1cccc(C(=O)Nc2ccc3c(c2)C(=O)N(C)[C@@H]2CC[C@H](CC(=O)NCCCN4CCOCC4)O[C@@H]2CO3)c1 | inactive
36 | Cn1ccnc1C(=O)NCc1cnc2n1CCNCC2 | inactive
37 | C[C@@H]1CN([C@@H](C)CO)C(=O)c2c(c3ccccc3n2C)-c2ccccc2CO[C@@H]1CN(C)Cc1ccc2c(c1)OCO2 | inactive
38 | COc1ccc(CNC(=O)C[C@H]2C[C@H]3c4cc(NS(=O)(=O)c5ccc(F)cc5)ccc4O[C@H]3[C@H](CO)O2)cc1 | inactive
39 | COCCNCc1ccc(-c2cc3nccc(Oc4ccc(NC(=O)C5(C(=O)Nc6ccc(F)cc6)CC5)cc4F)c3s2)nc1 | active
40 | COCC#Cc1ccc2c(c1)O[C@@H](CN(C)C(=O)CN(C)C)[C@H](C)CN([C@H](C)CO)S2(=O)=O | inactive
41 | C[C@@H]1CN([C@@H](C)CO)C(=O)c2cc(NC(=O)NC3CCCCC3)ccc2O[C@@H](C)CCCCO[C@H]1CN(C)Cc1ccncc1 | inactive
42 | C[C@H]1CN([C@@H](C)CO)C(=O)c2cc(NC(=O)Nc3cccc4ccccc34)ccc2O[C@H]1CN(C)S(=O)(=O)c1ccc(F)cc1 | inactive
43 | OC[C@@H]1CC[C@@H]2O[C@H](CCc3ccc(C#Cc4ccccc4)cc3)[C@@H](n3cc(-c4ccccc4)nn3)C[C@@H]2O1 | active
44 | COc1ccc(NC(=O)Nc2ccc3c(c2)C(=O)N([C@H](C)CO)C[C@@H](C)[C@@H](CN(C)Cc2ccc(C(F)(F)F)cc2)O3)cc1 | inactive
45 | CCNC(=O)[C@@H]1[C@@H](CO)[C@@H]2Cn3c(ccc(C4=CCCC4)c3=O)[C@H]1N2S(=O)(=O)c1cn(C)cn1 | inactive
46 | C[C@@H]1CN([C@@H](C)CO)C(=O)c2cc(NC(=O)Cn3cnnn3)ccc2O[C@H]1CN(C)S(=O)(=O)c1cn(C)cn1 | inactive
47 | Cc1ccc(S(=O)(=O)N(C)C[C@@H]2OCCCC[C@@H](C)Oc3ccc(NC(=O)Nc4ccc(C(F)(F)F)cc4)cc3C(=O)N([C@H](C)CO)C[C@H]2C)cc1 | inactive
48 | COc1ccc(NC(=O)N2C[C@@H](O)COC[C@H]3O[C@@H](CC(=O)NCc4ccccc4OC)CC[C@@H]32)cc1 | inactive
49 | COc1ccc(CNC(=O)C[C@@H]2C[C@H]3c4cc(NS(=O)(=O)c5ccc(F)cc5)ccc4O[C@H]3[C@@H](CO)O2)cc1 | inactive
50 | C[C@@H]1CCCCO[C@@H](CN(C)Cc2ccccc2)[C@@H](C)CN([C@@H](C)CO)C(=O)c2cc(NS(=O)(=O)c3ccc(Cl)cc3)ccc2O1 | inactive
51 | C[C@H](CO)N1C[C@H](C)[C@H](CN(C)Cc2cccc(C(F)(F)F)c2)Oc2ncc(-c3ccc(F)cc3)cc2C1=O | inactive
52 | C[C@H](CO)N1C[C@H](C)[C@H](CN(C)Cc2ccc(C(F)(F)F)cc2)Oc2c(NC(=O)Nc3ccc4c(c3)OCO4)cccc2C1=O | inactive

Row | Compound | cytotoxicity call
53 | Cc1ccc(S(=O)(=O)N(C)C[C@H]2Oc3ncc(C#CCC(C)C)cc3C(=O)N([C@@H](C)CO)C[C@H]2C)cc1 | active
54 | Cc1noc(C)c1NC(=O)Nc1ccc2c(c1)C(=O)N([C@@H](C)CO)C[C@H](C)[C@@H](CN(C)C(=O)Cc1ccccc1)OCCCC[C@H](C)O2 | inactive
55 | C[C@@H]1CCCCO[C@@H](CN(C)C(=O)Nc2ccc(C(F)(F)F)cc2)[C@H](C)CN([C@@H](C)CO)C(=O)c2cc(NC(=O)Nc3ccc(F)cc3)ccc2O1 | inactive
56 | C[C@@H]1CCCCO[C@H](CN(C)Cc2ccc(Cl)c(Cl)c2)[C@@H](C)CN([C@@H](C)CO)C(=O)c2cc(NC(=O)NC3CCCCC3)ccc2O1 | inactive
57 | C[C@H](CO)N1C[C@H](C)[C@@H](CN(C)Cc2ccc(C(=O)Nc3ccccc3N)cc2)Oc2ccc(NS(=O)(=O)c3ccc(Cl)cc3)cc2CC1=O | inactive
58 | C[C@@H]1CCCCO[C@@H](CN(C)S(C)(=O)=O)[C@@H](C)CN([C@H](C)CO)C(=O)c2cc(NC(=O)c3ccncc3)ccc2O1 | inactive
59 | O=C(C[C@H]1CC[C@@H]2[C@H](COC[C@@H](O)CN2S(=O)(=O)c2ccccc2)O1)N1CCOCC1 | inactive
60 | CC(C)C(=O)Oc1ccc(CO)cc1C(CCN(C(C)C)C(C)C)c1ccccc1.O=C(O)C=CC(=O)O (stereo not drawn) | active
61 | COc1ccc(NC(=O)N(C)C[C@H]2OCCCC[C@H](C)Oc3ccc(NC(=O)Nc4ccccc4)cc3C(=O)N([C@H](C)CO)C[C@@H]2C)cc1 | inactive
62 | COC(=O)C[C@@H]1C(=O)NCCN1C(=O)NS(=O)(=O)c1ccc(C)cc1 | inactive
63 | C[C@@H]1C(=O)O[C@@H]2C[C@@](C)(O)[C@H]3C[C@H]4O[C@@]4(C)[C@@]3(O)C(=O)[C@@H]12 | inactive
64 | COc1ccc(NC(=O)Nc2ccc3c(c2)C(=O)N([C@H](C)CO)C[C@@H](C)[C@@H](CN(C)Cc2ccc(C(F)(F)F)cc2)OCCCC[C@@H](C)O3)cc1 | active
65 | COC1=C2C[C@@H](C)C[C@H](OC)[C@H](O)[C@@H](C)/C=C(\C)[C@H](OC(N)=O)[C@@H](OC)/C=C\C=C(/C)C(=O)NC(=CC1=O)C2=O | active
66 | CC(C)C[C@H](NC(=O)[C@H](CCc1ccccc1)NC(=O)CN1CCOCC1)C(=O)N[C@@H](Cc1ccccc1)C(=O)N[C@@H](CC(C)C)C(=O)[C@@]1(C)CO1 | active
67 | C[C@H](CO)N1C[C@H](C)[C@H](CN(C)Cc2ccc(-c3ccccc3)cc2)Oc2c(NC(=O)c3ccc(-c4nccs4)cc3)cccc2C1=O | inactive
68 | C[C@@H]1CN([C@H](C)CO)C(=O)c2cccc(NC(=O)Nc3ccccc3)c2O[C@@H]1CN(C)Cc1ccc(C(=O)Nc2ccccc2N)cc1 | inactive
69 | C[C@@H]1CN([C@@H](C)CO)C(=O)c2cccc(NS(C)(=O)=O)c2O[C@H]1CN(C)C(=O)Nc1ccc(F)cc1 | inactive
70 | COCC(=O)N1C[C@@H](C)[C@H](OC)CN(C)C(=O)c2ccc(NC(=O)Nc3ccccc3)cc2OC[C@H]1C | inactive
71 | C[C@H](CO)N1C[C@H](C)[C@@H](CN(C)C(=O)Nc2ccc(C(F)(F)F)cc2)Oc2ccc(NC(=O)Nc3cccc4ccccc34)cc2CC1=O | inactive
72 | C[C@@H]1CCCCO[C@H](CN(C)C(=O)Nc2cccc3ccccc23)[C@H](C)CN([C@H](C)CO)C(=O)c2cc(NS(C)(=O)=O)ccc2O1 | active
73 | COc1ccc(NC(=O)N(C)C[C@H]2Oc3c(NC(=O)Nc4cccc5ccccc45)cccc3C(=O)N([C@H](C)CO)C[C@@H]2C)cc1 | inactive
74 | Cc1noc(C)c1NC(=O)N(C)C[C@H]1Oc2ccc(NC(=O)NC(C)C)cc2CC(=O)N([C@H](C)CO)C[C@H]1C | inactive
75 | Cc1cc(-c2cc(OC(=O)c3ccccc3)ccc2Cl)cc2nnc(Nc3ccc(OCCN4CCCC4)cc3)nc12 | inactive
76 | C[C@@H]1CN([C@H](C)CO)C(=O)c2cc(NC(=O)Cc3cn(C)c4ccccc34)ccc2O[C@@H]1CN(C)Cc1ccc(C(F)(F)F)cc1 | active
77 | CN(C)Cc1cn(CC[C@@H]2CC[C@@H](NC(=O)Cc3cccnc3)[C@@H](CO)O2)nn1 | inactive
78 | Cc1ccc(S(=O)(=O)N(C)C[C@@H]2Oc3ccc(NS(=O)(=O)c4c(C)noc4C)cc3C(=O)N([C@@H](C)CO)C[C@H]2C)cc1 | inactive
